The text below walks through data of ChEMBL document CHEMBL3988442, “University of Dundee, Small-Polar-MMV Screening Library” (2021).

What all share (parameters): scale not given: direction of the effect not stated beside the values
The target in assay [1] is Protein translocase subunit SecA (Escherichia coli (strain K12)) (UniProt P10408). The assay is described as follows: Assay to Identify E. coli SecA ATPase Inhibitors. It is filed as functional. To be noted: 30 µM.
The target in assay [2] is T1, Ubiquitin-activating enzyme e1, putative (Leishmania donovani (strain BPK282A1)) (UniProt E9BSI1).
T1 sequence (whole entry): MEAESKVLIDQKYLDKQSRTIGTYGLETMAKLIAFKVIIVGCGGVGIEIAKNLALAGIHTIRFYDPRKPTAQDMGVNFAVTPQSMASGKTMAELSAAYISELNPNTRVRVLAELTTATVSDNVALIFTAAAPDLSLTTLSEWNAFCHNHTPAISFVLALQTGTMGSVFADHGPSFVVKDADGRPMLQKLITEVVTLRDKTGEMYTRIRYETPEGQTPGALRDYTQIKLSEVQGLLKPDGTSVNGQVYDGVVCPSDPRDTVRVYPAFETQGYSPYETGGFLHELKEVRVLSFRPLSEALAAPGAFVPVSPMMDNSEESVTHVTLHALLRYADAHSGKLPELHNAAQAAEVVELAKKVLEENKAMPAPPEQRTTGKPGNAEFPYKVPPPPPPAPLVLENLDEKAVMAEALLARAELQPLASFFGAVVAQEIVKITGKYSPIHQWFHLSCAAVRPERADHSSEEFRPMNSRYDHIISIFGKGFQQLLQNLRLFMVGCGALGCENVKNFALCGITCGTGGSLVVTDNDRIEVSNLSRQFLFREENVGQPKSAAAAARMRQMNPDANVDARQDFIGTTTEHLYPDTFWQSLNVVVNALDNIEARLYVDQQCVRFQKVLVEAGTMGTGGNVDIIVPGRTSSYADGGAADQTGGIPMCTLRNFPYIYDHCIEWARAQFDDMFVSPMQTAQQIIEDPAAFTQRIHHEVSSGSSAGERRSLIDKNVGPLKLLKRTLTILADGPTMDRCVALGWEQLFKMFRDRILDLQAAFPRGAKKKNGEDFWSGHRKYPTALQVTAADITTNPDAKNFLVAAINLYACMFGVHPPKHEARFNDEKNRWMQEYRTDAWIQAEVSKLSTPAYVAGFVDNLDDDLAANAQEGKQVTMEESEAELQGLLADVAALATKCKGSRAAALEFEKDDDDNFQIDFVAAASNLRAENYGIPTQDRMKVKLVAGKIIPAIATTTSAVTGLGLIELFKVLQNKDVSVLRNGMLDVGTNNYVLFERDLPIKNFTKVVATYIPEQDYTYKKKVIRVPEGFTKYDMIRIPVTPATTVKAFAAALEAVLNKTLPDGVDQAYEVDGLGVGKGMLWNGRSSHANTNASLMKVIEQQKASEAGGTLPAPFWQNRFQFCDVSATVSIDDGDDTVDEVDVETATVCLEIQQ
The assay is described as follows: Leishmania donovani Ubiquitin Activating Enzyme (LdE1). It is filed as functional. The note with it: 30 µM.

For assay [3], the target named is Sialic acid-binding Ig-like lectin 9 (Homo sapiens) (UniProt Q9Y336). The assay is described as follows: Hs-Siglec9 ALPHAscreen SOP 20170721. To be noted: 10 µM. Background: Bead proximity is the source of the signal in Alpha formats.
The test system of assay [4] is Trypanosoma cruzi. The assay is described as follows: Trypanosoma cruzi phosphomannomutase and mannose-1-phosphate guanylyltransferase assay. It is filed as functional. To be noted: 10 µM.
The target of assay [5] is T2, Arginase-2, mitochondrial (Homo sapiens) (UniProt P78540).
T2 sequence (whole entry): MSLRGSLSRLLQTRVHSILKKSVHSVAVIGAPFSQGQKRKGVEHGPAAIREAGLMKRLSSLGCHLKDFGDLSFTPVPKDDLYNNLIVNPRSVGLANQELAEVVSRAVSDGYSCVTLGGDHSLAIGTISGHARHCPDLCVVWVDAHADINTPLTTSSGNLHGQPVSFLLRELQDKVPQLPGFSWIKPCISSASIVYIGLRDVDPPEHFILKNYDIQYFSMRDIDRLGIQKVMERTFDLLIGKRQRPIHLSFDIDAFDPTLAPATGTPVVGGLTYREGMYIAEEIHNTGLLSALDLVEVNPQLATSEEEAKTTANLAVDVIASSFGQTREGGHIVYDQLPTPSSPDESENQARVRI
The assay is described as follows: in vitro enzyme assay to detect the production of urea directly proportional to the activity of Arginase II. Also: in the data most compounds retested in dose-response had high values. It is filed as functional. The note with it: 33.3 µM.

Assay [6] addresses T3, Proteasome subunit beta (Trypanosoma cruzi) (UniProt O96673).
T3 sequence (whole entry): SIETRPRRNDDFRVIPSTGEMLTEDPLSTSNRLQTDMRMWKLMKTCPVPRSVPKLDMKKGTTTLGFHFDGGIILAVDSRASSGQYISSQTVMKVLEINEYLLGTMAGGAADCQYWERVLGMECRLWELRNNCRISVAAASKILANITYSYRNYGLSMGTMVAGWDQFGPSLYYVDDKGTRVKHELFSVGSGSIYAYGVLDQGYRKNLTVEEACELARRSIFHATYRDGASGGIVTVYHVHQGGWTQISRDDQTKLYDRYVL
The assay is described as follows: Trypanosoma cruzi proteasome chymotrypsin-like activity (TcProtChymo) assay. Also: in the data most compounds retested in dose-response had high values. The assay is classed as functional. The note with it: 9.37 µM.

Assay [7] is filed under the species Homo sapiens. The assay is described as follows: To identify inhibition of the IFN signalling (Jak-Stat) pathway via expression of an eGFP reporter gene under the control of an IFN-stimulated response element (ISRE) containing MxA promoter. It is filed as functional. The note with it: 30 µM. (In general: In a reporter assay the amount or activity of a reporter protein is the signal.)

Assay [8] deals with T4, Tyrosyl-tRNA synthetase, putative (Trypanosoma cruzi (strain CL Brener)) (UniProt Q4DSP6).
T4 sequence (whole entry): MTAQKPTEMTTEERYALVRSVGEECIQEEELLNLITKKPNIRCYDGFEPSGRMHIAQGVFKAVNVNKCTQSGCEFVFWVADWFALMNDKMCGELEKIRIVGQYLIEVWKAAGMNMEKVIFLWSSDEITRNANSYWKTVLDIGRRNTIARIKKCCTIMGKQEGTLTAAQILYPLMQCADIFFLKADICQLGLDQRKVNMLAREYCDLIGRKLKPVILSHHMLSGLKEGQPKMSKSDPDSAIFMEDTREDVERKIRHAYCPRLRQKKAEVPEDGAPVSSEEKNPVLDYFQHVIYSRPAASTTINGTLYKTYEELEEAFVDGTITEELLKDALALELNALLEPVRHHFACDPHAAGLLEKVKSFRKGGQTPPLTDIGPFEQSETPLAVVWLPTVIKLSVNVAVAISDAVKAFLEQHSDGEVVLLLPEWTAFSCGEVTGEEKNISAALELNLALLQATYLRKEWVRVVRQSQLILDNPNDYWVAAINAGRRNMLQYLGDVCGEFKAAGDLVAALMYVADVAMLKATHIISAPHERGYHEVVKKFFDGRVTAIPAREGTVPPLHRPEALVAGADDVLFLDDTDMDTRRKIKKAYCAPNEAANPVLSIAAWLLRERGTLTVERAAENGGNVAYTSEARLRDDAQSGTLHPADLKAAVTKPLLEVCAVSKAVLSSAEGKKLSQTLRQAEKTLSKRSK
The assay is described as follows: Trypanosoma cruzi tyrosyl tRNA synthetase (TcYRS) _High Tyrosine SOP. Also: in the data most compounds retested in dose-response had high values. The assay is classed as functional. To be noted: 30 µM.

The target in assay [9] is T4, Tyrosyl-tRNA synthetase, putative (Trypanosoma cruzi (strain CL Brener)). The assay is described as follows: Trypanosoma cruzi tyrosyl tRNA synthetase (TcYRS) SOP. It is filed as functional. The note with it: 30 µM.
Assay [10] addresses Chromo domain-containing protein 1 (Saccharomyces cerevisiae (strain ATCC 204508 / S288c) (Baker's yeast)) (UniProt P32657). The assay is described as follows: ScCHD-1 Enzyme Inhibition Assay. Also: in the data most compounds retested in dose-response had high values. The note with it: 30 µM. The assay is classed as functional.

For some of these results: Measured potencies and affinities stand elsewhere.

Chain of Chromo domain-containing protein 1 (Saccharomyces cerevisiae (strain ATCC 204508 / S288c) (Baker's yeast)) (P32657 whole entry, the tested form may be a part): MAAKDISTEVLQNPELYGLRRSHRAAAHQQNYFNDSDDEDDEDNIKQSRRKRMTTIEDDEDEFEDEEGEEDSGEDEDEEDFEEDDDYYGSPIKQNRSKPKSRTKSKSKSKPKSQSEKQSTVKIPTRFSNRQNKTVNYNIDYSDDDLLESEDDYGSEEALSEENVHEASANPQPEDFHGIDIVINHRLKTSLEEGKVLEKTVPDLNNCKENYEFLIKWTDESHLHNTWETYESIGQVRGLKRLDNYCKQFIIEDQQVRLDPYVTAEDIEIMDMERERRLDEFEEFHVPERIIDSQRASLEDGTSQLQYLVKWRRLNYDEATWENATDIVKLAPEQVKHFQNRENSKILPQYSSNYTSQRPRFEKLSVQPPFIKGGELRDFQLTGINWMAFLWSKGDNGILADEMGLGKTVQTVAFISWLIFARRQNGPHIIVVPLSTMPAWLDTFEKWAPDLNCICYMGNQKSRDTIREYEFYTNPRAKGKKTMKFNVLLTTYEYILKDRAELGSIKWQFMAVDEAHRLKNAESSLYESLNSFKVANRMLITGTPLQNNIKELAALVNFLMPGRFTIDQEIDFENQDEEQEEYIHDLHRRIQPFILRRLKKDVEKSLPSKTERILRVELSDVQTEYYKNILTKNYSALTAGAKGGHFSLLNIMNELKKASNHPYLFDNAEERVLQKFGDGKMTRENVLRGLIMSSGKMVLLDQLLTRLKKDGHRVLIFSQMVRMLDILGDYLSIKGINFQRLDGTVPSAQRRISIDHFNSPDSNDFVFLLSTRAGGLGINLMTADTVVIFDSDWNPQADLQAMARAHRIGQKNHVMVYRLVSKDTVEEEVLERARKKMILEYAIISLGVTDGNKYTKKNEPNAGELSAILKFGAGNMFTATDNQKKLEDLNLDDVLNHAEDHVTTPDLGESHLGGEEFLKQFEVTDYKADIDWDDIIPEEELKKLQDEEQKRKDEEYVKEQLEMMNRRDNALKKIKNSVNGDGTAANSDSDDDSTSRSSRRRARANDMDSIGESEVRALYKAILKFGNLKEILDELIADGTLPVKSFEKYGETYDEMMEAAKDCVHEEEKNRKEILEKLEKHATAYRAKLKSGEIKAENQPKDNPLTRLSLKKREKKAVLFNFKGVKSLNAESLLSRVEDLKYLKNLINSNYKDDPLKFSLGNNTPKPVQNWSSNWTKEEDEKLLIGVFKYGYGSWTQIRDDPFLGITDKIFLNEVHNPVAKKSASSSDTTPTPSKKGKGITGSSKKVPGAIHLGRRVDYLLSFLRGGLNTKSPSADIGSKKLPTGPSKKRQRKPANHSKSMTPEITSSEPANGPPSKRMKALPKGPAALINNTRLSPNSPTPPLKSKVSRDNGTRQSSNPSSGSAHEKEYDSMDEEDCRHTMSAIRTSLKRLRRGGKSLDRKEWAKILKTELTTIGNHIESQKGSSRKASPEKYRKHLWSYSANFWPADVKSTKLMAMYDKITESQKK
Chain of Sialic acid-binding Ig-like lectin 9 (Homo sapiens) (Q9Y336 whole entry): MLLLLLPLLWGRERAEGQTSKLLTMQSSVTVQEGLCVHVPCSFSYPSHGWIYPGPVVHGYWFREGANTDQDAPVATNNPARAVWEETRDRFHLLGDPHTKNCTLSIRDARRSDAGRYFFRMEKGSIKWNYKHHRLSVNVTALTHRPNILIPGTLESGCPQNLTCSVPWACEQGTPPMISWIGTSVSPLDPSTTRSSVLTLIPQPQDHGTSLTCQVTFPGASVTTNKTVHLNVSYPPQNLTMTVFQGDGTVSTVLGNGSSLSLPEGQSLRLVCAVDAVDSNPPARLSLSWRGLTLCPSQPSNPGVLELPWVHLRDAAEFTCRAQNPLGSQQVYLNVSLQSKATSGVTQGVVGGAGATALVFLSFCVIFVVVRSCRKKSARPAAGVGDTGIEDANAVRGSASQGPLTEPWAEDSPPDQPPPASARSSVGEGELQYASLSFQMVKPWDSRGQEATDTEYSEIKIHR
Chain of Protein translocase subunit SecA (Escherichia coli (strain K12)) (P10408 whole entry): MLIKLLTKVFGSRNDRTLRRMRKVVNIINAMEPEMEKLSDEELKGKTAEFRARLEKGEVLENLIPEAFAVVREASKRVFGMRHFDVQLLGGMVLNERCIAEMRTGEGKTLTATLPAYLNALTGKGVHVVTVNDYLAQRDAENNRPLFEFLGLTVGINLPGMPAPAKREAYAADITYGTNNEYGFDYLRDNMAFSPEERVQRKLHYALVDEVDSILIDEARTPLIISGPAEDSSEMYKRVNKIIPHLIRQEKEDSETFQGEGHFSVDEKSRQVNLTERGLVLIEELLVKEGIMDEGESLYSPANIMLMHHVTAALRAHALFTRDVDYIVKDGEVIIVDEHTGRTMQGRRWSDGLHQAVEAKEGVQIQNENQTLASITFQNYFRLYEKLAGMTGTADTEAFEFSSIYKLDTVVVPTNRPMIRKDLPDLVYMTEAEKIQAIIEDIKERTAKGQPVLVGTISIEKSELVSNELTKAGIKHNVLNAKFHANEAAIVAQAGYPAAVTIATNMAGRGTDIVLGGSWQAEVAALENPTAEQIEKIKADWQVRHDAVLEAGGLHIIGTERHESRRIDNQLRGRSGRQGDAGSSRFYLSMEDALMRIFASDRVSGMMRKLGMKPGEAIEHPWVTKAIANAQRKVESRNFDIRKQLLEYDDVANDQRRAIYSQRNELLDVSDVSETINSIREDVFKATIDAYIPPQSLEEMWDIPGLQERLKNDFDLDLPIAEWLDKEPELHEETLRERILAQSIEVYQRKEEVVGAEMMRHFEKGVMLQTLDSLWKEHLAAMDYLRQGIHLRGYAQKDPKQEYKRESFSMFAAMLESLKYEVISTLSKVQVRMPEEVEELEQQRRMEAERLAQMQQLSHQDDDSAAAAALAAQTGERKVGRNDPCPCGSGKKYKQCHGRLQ

Regarding `CN(C)CC(=O)N1CCC2(CC1)COC(COc1ccccn1)C2` (stereo not given), the Percent Effect in [1] is -4.97%; in assay [2], 6.49%; in [3] it was -5.49%; in assay [4], 2.82%; in [5], -4.86%; in assay [6], 12.3%. The Percent Effect is -11.4% in assay [7], 5.79% in assay [8], 12.8% in assay [9] and -0.892% in assay [10].
Regarding `O=C1CC2(CCN(S(=O)(=O)c3cccs3)C2)CN1c1ccccc1` (stereo not given), the Percent Effect is -4.36% in [1]; 9.09% in assay [2]; 0.409% in assay [3]; -2.81% in [4]; 3.65% in assay [5]; 2.83% in assay [6]. For the same molecule, the Percent Effect is 8.75% in assay [7], -1.93% in assay [8], -2.5% in assay [9] and -2.17% in [10].
Take `CC(Cn1cccn1)NC(=O)NCc1ccccn1` (stereo not given): the Percent Effect in [1] is -2.65%; in [2] it was 8%; in [3], -5.88%; in [4], -5.22%; in [5], 1.33%; in assay [6], 7.04%. The Percent Effect in assay [7] was 13.9%; in [8], 1.58%; in [9], 10.3%; in assay [10], -11%.
On to `Cc1noc(C2CCN(C(=O)c3ccc(NC4CC4)nc3)CC2)n1`, for which the Percent Effect in [1] is -3.73%; in assay [2] it was 20.5%; in assay [3], -12.9%; in [4], 4.6%; in [5], 1.64%; in assay [6], 11.3%. The Percent Effect in [7] was 11.4%; in assay [8] it was 2.39%; in assay [9], 20.5%; in assay [10] it was -6.59%.
Turning to `NC(=O)N1CCC2(CC1)CN(Cc1cccnc1)C(=O)CO2`, the Percent Effect was -0.758% in assay [1]; 11.7% in [2]; 1.96% in assay [3]; -0.188% in [4]; 1.37% in [5]; 8.5% in assay [6]. For the same molecule, the Percent Effect in [7] is -22.1%; in assay [8], 10.6%; in assay [9] it was 15%; in [10] it was -1.18%.
Turning to `Cc1nc(C)n(CC2CCCN2Cc2nc3ccccc3n2C)n1` (stereo not given), the Percent Effect is -5.84% in [1]; 10.7% in assay [2]; 7.93% in [3]; 1.81% in assay [4]; 3.55% in assay [5]; 17.6% in assay [6]. The Percent Effect in assay [7] is 8.44%; in assay [8], 1.58%; in assay [9], 12.8%; in assay [10] it was -12.7%.
As for `Cc1ccccc1CC(=O)N(C)C1CCCC1`, the Percent Effect was -3.46% in [1]; 13.3% in [2]; -5.48% in assay [3]; -4.62% in assay [4]; 3.1% in assay [5]; 16.2% in [6]. Moreover, the Percent Effect is 17% in assay [7], 3.68% in assay [8], 7.69% in [9] and -11.3% in [10].
For `c1ccc(Cn2ccnc2CN2CCCC2c2noc(C3CC3)n2)cc1` (stereo not given), the Percent Effect in assay [1] was 2.82%; in assay [2], 5.33%; in [3] it was -7.23%; in [4], -5.22%; in assay [5], 1.77%; in assay [6], 19.1%. Further, the Percent Effect was 15.7% in [7], 7.89% in assay [8], 10.3% in assay [9] and -12.1% in assay [10].
As to `CCOc1ncccc1C(=O)N1CCCC(c2nccn2CCOC)C1` (stereo not given), the Percent Effect in assay [1] was -8.34%; in assay [2], 5.41%; in assay [3], 1.4%; in [4] it was -1.26%; in assay [5], -3.85%; in assay [6], 12.2%. The Percent Effect is 9.33% in assay [7], 3.72% in assay [8], 12.2% in assay [9] and 2.21% in [10].
Consider `CC(C)c1cc(N2CCN(c3ccc(O)cc3)CC2)n2nccc2n1`, for which the Percent Effect in [1] is -0.0494%; in [2] it was 5.41%; in [3], 0.937%; in assay [4] it was -0.873%; in [5], 5.25%; in [6], 19.7%. Moreover, the Percent Effect in [7] was 0.905%; in assay [8], 27.1%; in [9], 34.1%; in [10], -3.77%.
With `CCNC(=O)[C@@H]1C[C@@H](NC(=O)Cc2ccncc2)CN1Cc1ccsc1`, the Percent Effect in [1] was -12.1%; in [2], 2.7%; in assay [3], 3.71%; in assay [4], -4.56%; in assay [5], -0.35%; in assay [6], 11.6%. In addition, the Percent Effect is -2.37% in assay [7], 4.79% in [8], 2.44% in [9] and 5.29% in assay [10].
`CC(=O)NCCC(=O)NCc1cccnc1-n1cnc2ccccc21`: the Percent Effect in [1] amounted to 0.292%; in assay [2] it was 0%; in assay [3] it was 2.93%; in assay [4] it was 6.69%; in assay [5], 12.2%; in assay [6] it was 1.71%. The Percent Effect in [7] was -5.79%; in assay [8], -0.532%; in assay [9], 2.44%; in assay [10] it was 98.3%.
Regarding `COc1ccc(CC(=O)N2CCc3nnc(N(C)C)cc3C2)cc1F`, the Percent Effect is -3.64% in [1]; 12.8% in assay [2]; -2.71% in assay [3]; -1.97% in assay [4]; 1.23% in [5]; 17.7% in [6]. The Percent Effect is 20.5% in [7], 5.26% in assay [8], 6.02% in assay [9] and -0.877% in assay [10].
